Source: PubChem BioAssay
The entries come from a sample that favours hits as a whole.
AMPAR-TARP mod: modulators of GluA2-stargazin AMPA receptor complexes, primary screen, cell-based, membrane potential dye; Voltage-dependent calcium channel gamma-2 subunit (Mus musculus) + Glutamate receptor 2 …; calls only at 30 µM; 3.5% of 40,000 active; AID 1259245, 2017; HEK293 GluA2+stargazin, membrane potential dye (FDSS), glutamate EC50; hits were called plate by plate, in both directions;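 active = any of four per-well response measures lying three or more SD from its plate-wide compound average, in either direction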
GIRK2 activator: activators of NPY4-receptor-primed GIRK2 channels, summary, cell-based, HEK293, thallium flux | G protein-activated inward rectifier potassium channel 2 (Homo sapiens), P48051 | HEK293 GIRK2/NPY4 cells, thallium flux fluorescence | activation (% efficacy), % for hits at 37.5 µM | 34,000 tested, under 10 active | AID 1259324, 2017;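 active = primary screen hit, no activity in plain HEK293 cells, and in GIRK2-only cells above 5% efficacy rising with concentration; inactive = the rest, including fluorescent compounds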;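 also: efficacy is normalized control-subtracted fluorescence 15 s after thallium addition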
* hit, by the source's call; i = inactive; nt = no result given; + = active, no number.

SMILES	AMPAR-TARP mod	GIRK2 activator
CC1(C)CC(=O)C2=C(C1)NC1=C(C(=O)CC(C)(C)C1)C2c1cccs1	i	i
O=C(CCSc1ccccc1)Nc1cc(-c2cccs2)nn1CCO	+	i
O=C(NCC(O)(c1ccccc1)C1CC1)C1COc2ccccc2O1 (stereo not drawn)	i	nt
O=C(CSc1ccccc1)Nc1ccc2ncsc2c1	i	i
Cc1nc2c(sc3cccc(F)c32)c(=O)n1CC(=O)NC1CCCCC1	nt	i
COc1ccc(F)cc1S(=O)(=O)NCCC(O)c1cccs1 (stereo not drawn)	i	i
O=C(CCCS(=O)(=O)c1ccc(F)cc1)Nc1nnc(-c2ccc(Br)s2)o1	i	i
O=C(NC1CCCC(O)C1)c1cccc(F)c1 (stereo not drawn)	i	i
COCCn1c(N)c(S(=O)(=O)c2cccc(Cl)c2)c2nc3ccccc3nc21	+	i
COc1cc(/C=C/C(=O)N2CCCCCC2)ccc1OCc1ccccc1	i	i
Cc1cc(C)n(CCNc2nc3c(C(C)C)cccc3s2)n1	i	i
O=C(Nc1ccccc1Cl)c1ccc(=O)n(Cc2ccccc2F)c1	i	i
CN1C(=O)C(C)(C)COc2cc(NC(=O)c3ccc4nsnc4c3)ccc21	+	i
CCc1ccc(S(=O)(=O)NCC2COC3(CCCCC3)O2)s1 (stereo not drawn)	i	i
O=[N+]([O-])c1ccc(S(=O)(=O)NCC2COC3(CCCCC3)O2)cc1 (stereo not drawn)	i	i
COC(=O)CSc1nc(-c2ccc(F)cc2)cc(C(F)(F)F)n1	+	nt
COc1ccc(Nc2cc(C)nc3c(-c4ccc(OC)c(OC)c4)c(C)nn23)cc1	i	i
CC1CN(C)CCN1CC1CCN(C(=O)C2CCCC2)CC1 (stereo not drawn)	i	i
Cc1ccc(S(=O)(=O)NCC2CCN(C(=O)c3ccccc3F)CC2)s1	i	i
COc1ccc2sc(N(CCCN3CCOCC3)C(=O)c3ccno3)nc2c1	+	i
COc1cccc(NC(=O)NCC2(c3cccs3)CC2)c1	+	i
Cc1cc(N2CCN(Cc3ccccc3)CC2)nc(-n2cc([N+](=O)[O-])cn2)n1	+	i
CCc1ccc(OCC(=O)NCCC2=CCCCC2)cc1	+	i
Cc1ccc(C(CNC(=O)COc2ccc3ccccc3c2)N(C)C)cc1 (stereo not drawn)	+	i
C#CCSc1ccnc2c1c(=O)n(C)c(=O)n2C	i	nt
SMILES	AMPAR-TARP mod	GIRK2 activator
CCN(CC)c1ccc(N2CCN(C(C)=O)CC2)nn1	i	i
O=S(=O)(NCCOc1ccc(-c2ccc(F)cc2)nn1)c1ccc(I)cc1	i	i
O=C(c1cccs1)N(C(=O)N1CCCCC1)c1cccc(Cl)c1	i	i
COc1ccc(NC(=O)CN2CCC(COCc3ccccc3)CC2)c(OC)c1	i	i
CC(C)c1nnc(C2CCN(S(=O)(=O)Cc3ccccc3)CC2)o1	i	i
COc1ccc(N2CCN(CCn3c(C)c(C)n4c5c(=O)[nH]c(=O)n(C)c5nc34)CC2)cc1	i	nt
COc1cc(OC)cc(C(=O)N2CCC(c3ccsc3)CC2)c1	i	i
O=S(=O)(Oc1c(Cl)cc(Cl)c2cccnc12)N1CCCCC1	+	nt
O=C(Cc1csc(SCC(=O)c2ccc3c(c2)OCO3)n1)NCCC1=CCCCC1	nt	i
COC(=O)c1ccccc1NC(=O)C12CCC(C1)C(C)(C)C2=O (stereo not drawn)	i	i
O=C(Nc1ccc2nccnc2c1)c1csc2c1CCCC2	+	i
CCOc1ccc(NC2=C/C(=N/S(=O)(=O)c3ccc(OC)cc3)c3ccccc3C2=O)cc1	i	nt
O=C(CCCCn1c(=O)c2ccccc2n(CC(=O)NC2CCCCC2)c1=O)NCc1cccs1	+	i
COc1ccc(N2CCN(C(=O)c3cc(Cl)ccc3OC)CC2)nn1	i	i
COC(=O)c1ccc(C(=O)NCC(c2ccc(F)cc2)N2CCN(C)CC2)cc1 (stereo not drawn)	i	i
COC(=O)c1scc(-c2ccccc2)c1S(=O)(=O)N1CCCC1	i	nt
Cc1ccc(S(=O)(=O)Nc2ccccc2C(=O)Nc2ccc(C)cc2C(=O)c2ccccc2)cc1	i	nt
CCOC(=O)c1ccc(Nc2cc(C)nc(-n3cc([N+](=O)[O-])cn3)n2)cc1	i	i
Cc1ccc(C(=O)Nc2nnc(-c3cc(C)n(C)n3)o2)cc1C	i	i
CCCCSc1ccnc2c1c(=O)n(C)c(=O)n2C	+	nt
Cc1cccc(NC(=O)c2cc3c(=O)n(C)c(=O)n(C)c3s2)c1C	i	i
CCc1ccc(-n2nnnc2SC(C)C(=O)Nc2ccccc2OC)cc1 (stereo not drawn)	i	nt
COc1ccc2sc(N(CCN3CCOCC3)C(=O)c3cccc(F)c3)nc2c1	i	i
CC(C(=O)Nc1nc2ccc(S(C)(=O)=O)cc2s1)N1C(=O)c2ccccc2S1(=O)=O (stereo not drawn)	i	nt
O=C(CSc1nc(=O)n(CCO)c2c1CCCC2)N1CCc2ccccc21	i	i
SMILES	AMPAR-TARP mod	GIRK2 activator
CCCNC(=O)Cn1nc2c(c1NC(=O)C1(c3ccc(Cl)cc3)CCCC1)CSC2	i	i
CC(O)(CNC(=O)c1ccsc1)c1ccc2c(c1)OCO2 (stereo not drawn)	i	i
CC(=O)Nc1ccc2c(c1)CC(=O)N2C	i	nt
Cc1cc(-c2nnc(NC(=O)c3cc(Cl)sc3Cl)o2)nn1C	i	i
O=C(COc1ccccc1C1CC(c2ccccc2)=NN1C(=O)c1ccccc1)N1CCOCC1 (stereo not drawn)	+	nt
O=C(NCc1ccsc1)c1cccc(C(F)(F)F)c1	+	i
COc1cc([N+](=O)[O-])ccc1NC(=O)c1ccc(=O)n(Cc2cccc([N+](=O)[O-])c2)c1	+	i
CNc1nc2c(c(=O)[nH]c(=O)n2C)n1CCc1ccc(OC)cc1	i	i
O=S(=O)(NCC1COC2(CCCCC2)O1)c1ccc(Cl)cc1 (stereo not drawn)	+	i
O=C(NCc1cccs1)c1ccc(S(=O)(=O)c2ccccc2)nc1	i	i
COc1cc(S(=O)(=O)Nc2cc(Cl)ccc2O)c(OC)cc1Cl	+	i
Cc1cc(-c2nnc(NC(=O)c3ccc(S(=O)(=O)N4CCCCC4)cc3)o2)nn1C	+	i
O=C(Nc1cccc([N+](=O)[O-])c1)C(=O)N1CCN(c2cccc(Cl)c2)CC1	+	nt
O=C(CC(c1ccccc1)c1ccccc1)N1CCN(c2ncnc3c2nnn3-c2ccccc2)CC1	+	nt
O=C(NCC1CCN(C(=O)c2cc3ccccc3o2)CC1)c1ccc(Cl)s1	+	i
COc1ccc(S(=O)(=O)N2CCSC2c2ccc(Br)cc2)cc1 (stereo not drawn)	i	nt
COc1ccc(-c2ccc(SCC(=O)Nc3ccccc3Cl)nn2)cc1OC	+	nt
CN1CCN(c2nnnc3c2cnn3-c2ccccc2)CC1	i	i
